# C diff HTS – blocks growth of Clostridium difficile. Clostridium difficile clinical isolate growth, OD600, 24 h; hits give low values. growth activity, negative = inhibition, % at 16 µg/mL (by protocol). hit rate 0.25% among 86,000. AID 1259249;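 active = mean growth activity at or below -80% and every replicate also at or below -80%; inconclusive = mean at or below -80% but some replicate above -80%; inactive = mean growth activity above -80%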;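 also: 0% = DMSO wells and -100% = levofloxacin 16 µg/mL wells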
# T cruzi growth-1 – blocks T. cruzi growth in NIH3T3 culture; AID 624255; inhibition, % at 8.34 µM; hit rate 5.9% among 77,000; T. cruzi beta-gal in NIH3T3, GalScreen luminescence, 90 h;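 active = mean inhibition above about 93%, with at least 55% of replicates each passing it, limit read from the data, passing the limit was not always enough; inconclusive = only one of those two conditions holds; inactive = neither condition holds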
# Pf Dd2 growth – blocks growth of Plasmodium falciparum Dd2 parasites; activity change, % at 10 µM; hit rate 2.3% among 94,000; P. falciparum Dd2 growth, SYBR Green, 72 h; hits give low values; in the data active = activity change below about -80%; inconclusive = no clear call, values can overlap the other calls
# T cruzi growth-2 – blocks T. cruzi growth in NIH3T3 host cells; T. cruzi beta-gal in NIH3T3, GalScreen luminescence, 90 h; inhibition, % at 8.35 µM; shares compounds with T cruzi growth-1; hit rate 72% among 5,600;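 active = mean replicate inhibition above about 95% and at least 55% of replicates individually reaching it, limit read from the data; inconclusive = only one of the two criteria is met; inactive = neither criterion is met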
# T cruzi growth-3 – Trypanosoma cruzi proliferation inhibition; shares compounds with T cruzi growth-1; T. cruzi beta-gal in NIH3T3, GalScreen luminescence, 90 h; inhibition, % at 2.09 µM; hit rate 21% among 5,600;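 active = mean inhibition above about 95%, with at least 55% of replicates also reaching it, limit read from the data; inconclusive = meets just one of the two conditions; inactive = meets neither condition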;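 also: plate controls were neutral control median for no effect and positive control median for full effect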
# 3T3 cytotox – NIH/3T3 (mouse) viability loss; cytotoxicity (signal decrease), % at 8.35 µM; shares compounds with T cruzi growth-1; AID 651742; hit rate 14% among 5,600; NIH/3T3 viability, CellTiter-Glo ATP luminescence, 90 h;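 active = mean signal decrease across replicates above about 35% based on untreated-well scatter, with enough replicates individually passing, limit read from the data; inconclusive = no rule stated though some were filed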;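 also: 0% = median of neutral control wells and 100% = median of positive control wells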
# 3T3 cytotox 2 – kills mouse NIH/3T3 fibroblasts. AID 651744. inhibition, % at 24.9 µM. NIH/3T3 viability, CellTiter-Glo ATP luminescence, 90 h. shares compounds with T cruzi growth-1. hit rate 56% among 5,600;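 active = mean loss of cell viability signal at or above a set limit, and enough replicates individually reaching it; inconclusive = meets only the mean limit or only the replicate share; inactive = meets neither condition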;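 also: 0% = median of neutral control wells and 100% = median of positive control wells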
# * hit, by the source's call; ? = inconclusive; / = no result given. Rows were chosen to be rich in hits. Some 6.8% of all compounds tested hit in one or more screens of this group.
SMILES,C diff HTS,T cruzi growth-1,Pf Dd2 growth,T cruzi growth-2,T cruzi growth-3,3T3 cytotox,3T3 cytotox 2
OC[C@@H]1[C@H](c2ccc(C#CC3(O)CCCC3)cc2)[C@@H]2CN(Cc3cccnc3)CCCCN12,0.0,101.2*,-4.2,107.5*,91.1,18.7,22.9
C[C@@H]1CCCCO[C@@H](CN(C)S(=O)(=O)c2ccc(F)cc2)[C@H](C)CN([C@@H](C)CO)C(=O)c2cc(NS(=O)(=O)c3cccs3)ccc2O1,12.9,61.3,-19.8,/,/,/,/
COc1ccc(-c2ccc3c(c2)[C@@H]2[C@@H](CCN2C(=O)C2CCC2)[C@H](CO)N3C)cc1,-5.5,/,-17.4,/,/,/,/
C[C@@H]1CN([C@@H](C)CO)S(=O)(=O)c2ccc(C#C[C@@H](C)O)cc2O[C@@H]1CN(C)Cc1ccccn1,2.6,9.2,-10.6,/,/,/,/
COc1cccc(C(=O)Nc2ccc3c(c2)C(=O)N(C)C[C@@H](OC)[C@H](C)CN(C)[C@@H](C)CO3)c1,/,-10.6,-9.8,/,/,/,/
C[C@@H]1CCCCO[C@@H](CN(C)C(=O)C2CCCCC2)[C@H](C)CN([C@H](C)CO)C(=O)c2cc(NS(=O)(=O)c3ccc(Cl)cc3)ccc2O1,5.2,?,-14.2,110.3*,87.7,-1.8,99.6*
O=C(Nc1cc(F)ccc1F)N1CCCCN2[C@H](CO)[C@H](c3ccc(-c4ccncc4)cc3)[C@@H]2C1,3.6,75.6,11.7,/,/,/,/
COc1cccc(-c2ccc3n(c2=O)C[C@@H]2[C@@H](CO)[C@H](C(=O)N(C)C)N(CC4CC4)[C@H]32)c1,5.3,103.9*,-1.6,107.4*,18.2,11.9,?
CNC[C@H]1Oc2cc(C#CCC3CCCC3)ccc2S(=O)(=O)N([C@H](C)CO)C[C@H]1C,26.5,?,-68.5,97.9*,79.0,?,106.4*
C[C@@H]1CN([C@@H](C)CO)C(=O)c2cc(NC(=O)Cc3ccccc3)ccc2O[C@@H](C)CCCCO[C@@H]1CN(C)S(=O)(=O)c1ccc(Cl)cc1,-0.8,110.6*,-85.1*,100.8*,64.5,-3.1,-2.1
CN(C)Cc1cn(CC[C@@H]2CC[C@H](NS(=O)(=O)c3ccc(-c4ccccc4)cc3)[C@@H](CO)O2)nn1,/,-239.5,9.0,/,/,/,/
COc1cccc(C#Cc2ccc([C@@H]3[C@@H](C#N)N(C(=O)c4ccccn4)[C@@H]3CO)cc2)c1,8.2,107.9*,-28.2,107.9*,78.3,0.9,-31.8
O=C(Nc1cc(Cl)cc(Cl)c1)N[C@H]1CC[C@H](CCNS(=O)(=O)c2cccc(F)c2)O[C@H]1CO,24.7,176.4*,5.3,104.4*,48.4,33.2,56.6*
Cn1cnc(S(=O)(=O)N2CC[C@@H]3[C@@H](CO)Nc4ccc(-c5cccc(F)c5)cc4[C@@H]32)c1,-9.8,102.7*,14.7,103.1*,79.0,9.8,11.5
COc1cccc(S(=O)(=O)N(C)C[C@@H]2Oc3cc(C#CCC(C)C)ccc3S(=O)(=O)N([C@@H](C)CO)C[C@@H]2C)c1,27.7,?,-71.7,?,111.6*,4.7,9.1
CC(C)C#Cc1ccc2c(c1)O[C@H](CN(C)C(=O)C1CCCCC1)[C@H](C)CN([C@H](C)CO)S2(=O)=O,7.6,100.4*,-16.2,107.7*,87.5,13.4,104.9*
COCC#Cc1cnc2c(c1)C(=O)N([C@H](C)CO)C[C@@H](C)[C@H](CN(C)Cc1ccccc1F)O2,1.8,-7.0,-28.1,/,/,/,/
C/C=C/c1ccc2c(c1)O[C@@H](CN(C)S(=O)(=O)c1ccccc1OC)[C@@H](C)CN([C@@H](C)CO)S2(=O)=O,1.1,67.4,-46.7,/,/,/,/
COc1ccc2c3c([nH]c2c1)[C@@H](CO)N(C(=O)CN1CCOCC1)CC31CCN(C(=O)NC(C)C)CC1,0.8,/,52.5,/,/,/,/
COc1ccc(NC(=O)Nc2ccc3c(c2)C(=O)N([C@@H](C)CO)C[C@H](C)[C@@H](CN(C)Cc2ccc4c(c2)OCO4)OCCCC[C@@H](C)O3)cc1,18.0,73.9,-71.5,/,/,/,/
CCCNC(=O)N(C)C[C@@H]1Oc2cc(C#Cc3cccc(F)c3)ccc2S(=O)(=O)N([C@H](C)CO)C[C@@H]1C,-30.0,116.4*,-36.7,110.6*,61.3,15.5,47.4*
COc1ccc(NC(=O)Nc2ccc3c(c2)C(=O)N([C@@H](C)CO)C[C@@H](C)[C@@H](CN(C)S(=O)(=O)c2ccccc2)OCCCC[C@H](C)O3)cc1,-0.2,10.7,-0.1,/,/,/,/
C/C=C/c1cnc2c(c1)C(=O)N([C@H](C)CO)C[C@@H](C)[C@H](CN(C)C(=O)CN1CCOCC1)O2,0.6,21.4,-4.4,/,/,/,/
Cc1ccc(S(=O)(=O)N(C)C[C@H]2Oc3c(NC(=O)c4nc5ccccc5s4)cccc3C(=O)N([C@H](C)CO)C[C@@H]2C)cc1,-7.5,105.4,-78.7,/,/,/,/
CC(=O)N1[C@H](CO)[C@@H](c2ccccc2)C12CN(Cc1ccc(Cl)cc1)C2,2.8,/,-32.6,/,/,/,/
SMILES,C diff HTS,T cruzi growth-1,Pf Dd2 growth,T cruzi growth-2,T cruzi growth-3,3T3 cytotox,3T3 cytotox 2
O=C(c1cccc(F)c1)N1CCCCN2[C@@H](CO)[C@@H](c3ccc(-c4ccccc4)cc3)[C@@H]2C1,47.6,32.9,-58.2,/,/,/,/
Cc1noc(C)c1S(=O)(=O)N(C)C[C@H]1OCCCC[C@H](C)Oc2ccc(NC(=O)Nc3cccc4ccccc34)cc2C(=O)N([C@H](C)CO)C[C@@H]1C,-10.6,115.6*,-41.5,100.7*,41.4,2.0,34.5*
COc1ccc(S(=O)(=O)Nc2ccc3c(c2)C(=O)N([C@H](C)CO)C[C@@H](C)[C@H](CN(C)C(=O)Nc2ccc4c(c2)OCO4)OCCCC[C@H](C)O3)cc1,-25.1,/,-9.5,/,/,/,/
CCCNC(=O)N(C)C[C@H]1Oc2cc(C#CC(C)(C)O)ccc2S(=O)(=O)N([C@H](C)CO)C[C@H]1C,1.1,33.5,35.5,/,/,/,/
COc1cccc(C#Cc2ccc([C@H]3[C@@H](CO)N4C(=O)CN(C(=O)C5CC5)C[C@H]34)cc2)c1,-6.3,/,-3.3,/,/,/,/
CCCN(C)C[C@@H]1OCCCC[C@@H](C)Oc2ccc(NC(=O)Nc3ccc(C(F)(F)F)cc3)cc2C(=O)N([C@H](C)CO)C[C@@H]1C,-19.4,100.2*,-74.4,106.7*,86.1,25.7,38.7*
C[C@H]1CCCCO[C@H](CN(C)S(=O)(=O)c2cccs2)[C@@H](C)CN([C@@H](C)CO)C(=O)c2cc(NS(=O)(=O)c3ccc(Cl)cc3)ccc2O1,4.3,102.8*,-58.3,106.2*,76.5,-26.9,-14.3
Cc1ccc(S(=O)(=O)N(C)C[C@@H]2Oc3c(NC(=O)C4CCCCC4)cccc3C(=O)N([C@H](C)CO)C[C@@H]2C)cc1,6.6,-67.1,-64.1,/,/,/,/
C[C@@H](NC(=O)[C@@H]1N[C@@H]2c3ccc(C4=CCCCC4)c(=O)n3C[C@@H]2[C@H]1CO)c1ccccc1,3.6,100.8*,3.9,109.2*,-3.5,1.6,7.0
CC(C)CC#Cc1ccc2c(c1)O[C@@H](CN(C)C(=O)Cc1ccncc1)[C@@H](C)CN([C@H](C)CO)S2(=O)=O,4.4,84.2,?,/,/,/,/
COc1ccc(CN(C)C[C@@H]2OCCCC[C@H](C)Oc3ccc(NC(=O)c4ccccc4)cc3C(=O)N([C@H](C)CO)C[C@@H]2C)cc1,2.4,60.9,-36.4,/,/,/,/
C/C=C/c1ccc([C@H]2[C@@H](CO)N(C(C)=O)[C@@H]2CN(CCC)C(=O)C2CC2)cc1,1.9,/,-11.8,/,/,/,/
